# High-throughput results deposited in PubChem by National Center for Advancing Translational Sciences (NCATS).
# Sampled rows, rich in hits. Any-hit rate of the full collection: about 19%.
# HT1080 IDH1KD tx – HT-1080 IDH1 knockdown cell toxicity (counter line); HT-1080 IDH1 knockdown viability, ATP luminescence, 48 h; Potency, µM (titrated, usually from 46.1 µM), inactives show at the highest dose activity, negative = toxicity, most hits filed as cytotoxic; actives 2% (n = 360,000); AID 686971;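 also: potency is read from the fitted curve at half-maximal effect; 0% = DMSO wells and -100% = cell-free medium wells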
#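 Using the IDH1-knockdown HT-1080 line run in the same batch and compound series as the NT line, viability after 48 h at 37 °C was determined by CellTiter-Glo luminescence and expressed as % activity.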
# IL1B secr inh – inflammasome signaling inhibition, IL-1 beta readout; THP-1 LPS/ATP IL-1B secretion, AlphaLISA, 16 h; stronger effect = lower value; activity change, % at 57.5 µM; actives 4.7% (n = 360,000); AID 743279; in the data active = activity change below about -50%; inconclusive = mostly about -30% to -49%
#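 Secreted IL-1B measured by AlphaLISA bead assay after 16 h compound exposure of THP-1 cells; compounds (final up to 57.5 uM) added 1 h before LPS (250 ng/mL) and ATP (1.25 mM) stimulation; lower signal means less secretion.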
# ELG1 repair inh – ELG1-dependent DNA repair inhibition | HEK293T ELG1-luciferase reporter, luminescence, 16 h; DNA damage induced by 5-fluorouridine | actives 2.3% (n = 330,000) | Potency, µM (series often up to 46.1 µM), without a hit: top-dose activity change, negative = inhibition, most hits filed as inhibitors | AID 504467; also: potency is read from the fitted curve at half-maximal effect; nearly all actives have a fitted effect of over 55% in size
#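 5-Fluorouridine DNA damage + compound/DMSO, 2,000 cells/well, 16 h, 37 °C/5% CO2. ONE-Glo, 30 min RT, luminescence. Readout = decrease in reporter signal.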
# DT40 TDP1 CPT – DT40-hTDP1 cell growth loss with CPT | chicken DT40 Tdp1-/-;hTDP1 cells + 20 nM CPT, ATP luminescence, 48 h | Potency, µM (top dose mostly 46.2 µM), for inactives: at the highest dose activity change, negative = growth inhibition, usual class: inhibitors | actives 12% (n = 420,000); also: potency is read from the fitted curve at half-maximal effect; nearly all actives have a fitted effect of over 55% in size
#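 Chicken DT40 Tdp1-/- cells complemented with human TDP1, 400 cells/well, exposed to compounds plus 20 nM camptothecin for at least 48 h at 37 C; viability read as ATP content by CellTiter-Glo luminescence.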
# HT1080NT lethal – kills 2HG-producing HT-1080-NT fibrosarcoma cells. actives 1.6% (n = 360,000). HT-1080-NT fibrosarcoma viability, CellTiter-Glo ATP luminescence, 48 h. Potency, µM (top dose mostly 46.1 µM), inactives show at the highest dose activity, negative = less viability, usual class: cytotoxic. AID 686970;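 also: NT is the 2HG producing partner of a matched IDH1 knockdown line; potency is read from the fitted curve at half-maximal effect; 0% = DMSO-treated cells and -100% = media-only wells without cells; nearly all actives have a fitted effect of over 55% in size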
#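 Toxicity toward the 2HG-producing NT line was scored as %Activity, normalised to DMSO and no-cell wells, from CellTiter-Glo luminescence after 48 hours' treatment.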
# TDP1 cell noCPT – qHTS for Inhibitors of human tyrosyl-DNA phosphodiesterase 1 (TDP1): qHTS in cells in absence of CPT. DT40 Tdp1-/- hTDP1 cells, no CPT, ATP luminescence, 48 h. actives 15% (n = 420,000). Potency, µM (doses to about 46.2 µM), inactives show at the top dose activity change, negative = growth inhibition, most hits filed as inhibitors. AID 686978, 2013; also: potency is read from the fitted curve at half-maximal effect; nearly all actives have a fitted effect of over 55% in size
#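 Luminescent ATP content (CellTiter-Glo) served as the growth readout. Knockout chicken DT40 cells expressing human TDP1 were exposed to compounds without camptothecin for a minimum 48 hr at 37 °C.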
# Numbers without * were called inactive; ? = inconclusive; nt = no result given; [ ] = dose if it differs, or a comment. Unless noted, calls follow the shape of the dose curve; as a rule, active = well fitted curve in the direction sought with a large enough effect; inconclusive = small, poorly fitted or top-dose-only effect, or another doubt; inactive = no such curve, though single readings can be large; an effect the other way counts as inactive or inconclusive. Unless noted, % is scaled to controls: 0 for no effect and ±100 for the full control effect.
SMILES,HT1080 IDH1KD tx,IL1B secr inh,ELG1 repair inh,DT40 TDP1 CPT,HT1080NT lethal,TDP1 cell noCPT
Cc1ccc2oc(-c3ccc(Cl)c(NC(=O)c4ccc(OC(C)C)cc4)c3)nc2c1,nt,nt,nt,-0.6%,nt,5.7%
COc1ccc(OC)c(/C=N\NC(=O)c2cc3c(ccc4ccccc43)o2)c1,16.4%,-19.8,16.4µM*,?,14.8%,?
Cc1[nH]nc2oc(=O)c(CCO)c(C)c12,0.4%[9.24 µM],11.6,10.3%,-89.1%,-9.2%,3.8%
COc1ccc(Nc2nnc(-c3ccc(O)cc3)c3ccccc23)cc1C(N)=O,-3.6%,8.1,?,?,2.0%,?
COc1ccc(CCNC(=O)COC(=O)c2cc(S(=O)(=O)N3CCOCC3)ccc2C)cc1OC,12.9%,11.9,?,18.4µM*,2.7%,?
COc1ccccc1CNC(=O)c1ccc(N2CCOCC2)c([N+](=O)[O-])c1,-4.6%,-54.9*,5.3%,-24.8%,-7.5%,-7.4%
Nc1nc2ccccc2n1/N=C/c1cccnc1,9.3%,27.8,nt,-5.1%,3.7%,-14.6%
Cc1nc2ccn(Cc3ccco3)c(=O)c2cc1C(=O)N1CCN(c2ccccc2)CC1,nt,nt,nt,5.1%,nt,-21.2%
CSCCC(NS(=O)(=O)c1ccc2c(c1)oc(=O)n2C)C(=O)NCc1ccc(Cl)cc1 (stereo unspecified),nt,nt,nt,-10.4%,nt,-5.6%
C=CCN1C(=O)/C(=C\c2cccs2)C(C(=O)OC)=C1C,-1.1%,-15.5,-19.9%,-22.6%,-0.9%,-20.1%
CCOC(=O)[C@]12CCC=C1N(Cc1cccc3ccccc13)C(=O)[C@H](CC(=O)NCC13CC4CC(CC(C4)C1)C3)C2,-20.9%,16.6,nt,20.6µM*,-22.5%,?
Cn1cc(C2=C(c3cn(CCCSC(=N)N)c4ccccc34)C(=O)NC2=O)c2ccccc21,nt,nt,nt,0.631µM*,nt,0.708µM*
Cc1cc2c(cc1S(=O)(=O)NCc1ccccc1Cl)OCC(=O)N2,nt,nt,nt,?,nt,-17.9%
c1ccc(-c2csc(NC3=NCCCCC3)n2)cc1,20.9%,0.0,?,13.2%,-17.8%,8.2%
O=C(CN1CCN(S(=O)(=O)c2ccccc2)CC1)Nc1ccc(Cl)c([N+](=O)[O-])c1,-13.9%,-18.4,?,20.6µM*,-6.5%,23.1µM*
Cc1ccc(S(=O)(=O)c2cn(Cc3ccc(F)cc3)c3cc(F)c(F)cc3c2=O)cc1,nt,nt,nt,0.2%,nt,1.4%
CCCN(CCC)C(=O)c1cc2c(=O)n3cccc(C)c3nc2n1C,nt,nt,nt,16.4µM*,nt,23.1µM*
O=C(c1cccs1)N1CCN(c2nnc(-c3ccccc3)c3ccccc23)CC1,-13.7%,-87.5*,?,?,-25.8%,?
CCCNc1nc2c(c(=O)n(C)c(=O)n2C)n1CCC(C)C,-7.9%,-15.1,?,16.4µM*,-12.8%,16.4µM*
COc1cc(C(=O)N/N=C/c2ccc(OC(=O)c3ccccc3Cl)cc2)ccc1O,-6.1%,-72.4*,1.1%,-20.9%,0.1%,?
COc1ccc(N2C3=C(CC4=C2CCCC4=O)C(=O)CCC3)cc1,-13.1%,-94.0*,?,?,-2.1%,?
Cc1ccc(S[C@@H](CCN2CC[C@H](NC(=O)OCc3ccccc3)CCC2=O)c2ccccc2)cc1,-4.1%,-10.6,?,23.1µM*,-20.2%,11.2µM*
CCOC(=O)[C@]12CCC=C1N(Cc1ccccc1)C(=O)[C@H](CC(=O)NCC13CC4CC(CC(C4)C1)C3)C2,?,-7.2,nt,?,?,?
CCOC(=O)C1=C(C)NC(SC(C)=O)=NC1c1ccc(OC(C)=O)c(OC)c1 (stereo unspecified),?,8.7,nt,?,?,-19.8%
CC1OC(C(C)(C)C)Cc2[nH][nH]c(=O)c21 (stereo unspecified),-6.7%,39.1,nt,-14.2%,1.9%,-14.1%
SMILES,HT1080 IDH1KD tx,IL1B secr inh,ELG1 repair inh,DT40 TDP1 CPT,HT1080NT lethal,TDP1 cell noCPT
Cc1ccc(N2CCN(S(=O)(=O)c3cccc4ccccc34)CC2)cc1Cl,nt,nt,nt,-26.4%,nt,-21.0%
Cc1nnc(NC(=O)C(=O)c2cc(C)n(-c3ccc(C)c(C)c3)c2C)s1,nt,nt,nt,-25.9%,nt,-22.2%
Cc1nn(C)cc1C1C2=C(CC(C)(C)CC2=O)N(c2ccccc2)C2=C1C(=O)CC(C)(C)C2,-0.7%,20.6,0.4%,-6.9%,-0.2%,-9.9%
COC(=O)c1cccc(NC(=O)CSc2nc3cccnc3n2C)c1,-26.8%,?,13µM*,?,-16.7%,16.4µM*
Cc1cccc(C(=O)N=c2sccn2C)c1[N+](=O)[O-],21.2%,-10.2,?,?,20.7%,-27.4%
COc1ccc(NC(=O)c2c(NCc3cccc(OC)c3)sc3c2CCCC3)cc1,nt,nt,nt,?,nt,23.1µM*
CCOc1ccc(OCC)c(NC(=O)CN(c2ccc(C)cc2)S(=O)(=O)c2c(C)noc2C)c1,8.6%,-7.9,-20.2%,?,0.3%,23.1µM*
CC1CCN(C(=O)c2ccc(NC3=C(Cl)C(=O)N(Cc4ccccc4)C3=O)cc2)CC1,-27.6%,-93.0*,10.3µM*,18.4µM*,-12.4%,11.6µM*
CC(C)CCCCCCNC(=S)Nc1ccc(S(=O)(=O)N2CCOCC2)cc1,?,-82.3*,?,16.4µM*,?,13µM*
COCC(=O)Nc1cc(C(=O)N2CCOc3ccccc3C2)cc2nc(-c3cccnc3)n(C)c12,nt,nt,nt,-10.8%[9.04 µM],nt,-8.9%
C[C@@H](CN1CC(=O)NC(=O)C1)N1CC(=O)NC(=O)C1,nt,nt,nt,-8.1%,nt,?
COc1cccc2sc(=NC(=O)CS(=O)(=O)c3ccccc3)n(C)c12,12.5%,3.5,nt,?,2.1%,14.6µM*
COc1ccc(C(O)c2nc(-c3cccc(O)c3)cs2)cc1 (stereo unspecified),0.0%,0.0,nt,?,-6.8%,?
CCCN1CCN(C(=O)c2ccc3[nH]c(C)c(C)c3c2)CC1,8.1%,3.1,nt,-12.4%,16.4%,-3.9%
Cc1cc2ccccn2c1C(=O)c1ccc(F)cc1,-20.6%,0.4,-12.7%,-3.5%,-20.3%,?
O=C(CSc1ncnc2nc[nH]c12)N1CCN(c2ccc(Cl)cc2)CC1,-26.3%,-1.9,18.4µM*,23.1µM*,?,13µM*
COc1ccccc1CNC(=O)C1CCC(CNS(=O)(=O)c2ccc3c(c2)CCCC(=O)N3)CC1 (stereo unspecified),nt,nt,nt,-20.7%,nt,-28.5%
